Active and inactive are the calls of the source.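 How the source made its calls, unless noted: active means inhibition at or above 50% at 10 µM; inactive means inhibition below 50%.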

Assay [1] can be described thus: inhibitors of TNFa-induced NFkB p65 translocation, primary screen, imaging, HUVEC, MLSMR starter and 10KST1 sets (AID 438;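 active means inhibition above 20% together with a positive visual image hit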;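 further: compound added about 3h40 before a 20 min TNFalpha stimulation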;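 on inhibition: signal is the nuclear over cytoplasmic p65 intensity ratio per well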). The following applies: HUVEC TNFa-induced p65 nuclear translocation; cell count: measured here: nuclei count (cytotoxicity indicator), at 2.08 µM; inhibition: at 2 µM, stronger effect = higher value, 0% TNFa-plus-vehicle, 100% no-TNFa wells.
Assay [2] can be described thus: reduction of polyQ htt aggregates in cells – imaging, exon1htt(103Q)mCFP cells, high-content imaging, primary screen (AID 483;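 active means visual image review flags a hit and inhibition of aggregation exceeds 20%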;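 further: compound exposure lasted 3 days before fixation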;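 on nuclei count: percent of the per-plate median nuclei count of sample wells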). To be noted: exon1htt(103Q)mCFP cell line, aggregate imaging, at 2 µM; inhibition of aggregation: stronger effect = higher value; nuclei count: measured here: cell count, toxicity.
A short description of assay [3]: endothelial E-selectin expression blockers – imaging, HUVEC, immunofluorescence, MLSMR starter and 10KST1 sets, primary screen (AID 487;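 active means visually confirmed hit in the image check and inhibition above 20%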;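 on inhibition: signal is fraction of cell area covered by stained E-selectin grains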;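 on nuclei count: 100% = median nuclei count of all wells on the same plate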). To be noted: HUVEC TNFalpha-induced E-selectin immunofluorescence imaging, at 2 µM; inhibition: stronger effect = higher value; nuclei count: measured here: cell number, toxicity.
The target in assay [4] is Voltage-gated potassium channel subunit beta-2 (Rattus norvegicus) (UniProt P62483). As to the kind of experiment: inhibitors of rat Kvbeta2 reductase activity – biochemical, NADPH fluorescence, primary screen (AID 622;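 active means fluorescence slope higher than the sample average by over 3 SD, cut at about -0.22 in these data, passing the limit was not always enough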;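 further: slope of raw intensity against log time taken from 70 to 1610 s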). The following applies: recombinant KvBeta, 4-cyanobenzaldehyde reduction, at 10 µM, stronger effect = higher value.
Sequence of Voltage-gated potassium channel subunit beta-2 (Rattus norvegicus) (P62483 whole entry, looked up): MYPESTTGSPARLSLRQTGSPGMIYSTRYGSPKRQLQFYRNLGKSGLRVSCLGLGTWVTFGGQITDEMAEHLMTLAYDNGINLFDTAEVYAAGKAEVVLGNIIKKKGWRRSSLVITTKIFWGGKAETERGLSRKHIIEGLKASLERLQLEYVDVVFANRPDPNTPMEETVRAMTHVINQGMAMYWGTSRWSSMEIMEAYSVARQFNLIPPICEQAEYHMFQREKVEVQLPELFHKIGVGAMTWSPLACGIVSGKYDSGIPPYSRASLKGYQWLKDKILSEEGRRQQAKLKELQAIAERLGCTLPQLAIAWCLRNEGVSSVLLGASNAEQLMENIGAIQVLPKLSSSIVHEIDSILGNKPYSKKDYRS
Assay [5] has the same target. The experiment in a line: enhancers of rat Kvbeta2 NADPH turnover – biochemical, NADPH fluorescence, primary screen (AID 623;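 active means NADPH fluorescence slope more negative than the mean of all samples by about 3 SD, 99.7% confidence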;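 further: fluorescence intensity change per second fitted from 20 to 320 s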). The following applies: Recombinant KvBeta, NADPH fluorescence decrease slope, 10 min; at 10 µM; stronger effect = lower value.
The target of assay [6] is Alpha-2C adrenergic receptor (Homo sapiens) (UniProt P18825). The experiment in a line: compounds altering alpha2C-coupled GIRK flux – cell-based, HEK293 alpha2C/GIRK1/2, thallium flux, primary screen (AID 624;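 active means fluorescence slope after compound addition differing from the mean of all screened samples at 99.7% confidence, in either direction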;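 further: slope of fluorescence ratio to pre-addition baseline per second over 15 to 24 s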). The following applies: thallium flux BTC fluorescence, at 10 µM, actives lie on both sides.
Sequence of Alpha-2C adrenergic receptor (Homo sapiens) (P18825 whole entry, looked up): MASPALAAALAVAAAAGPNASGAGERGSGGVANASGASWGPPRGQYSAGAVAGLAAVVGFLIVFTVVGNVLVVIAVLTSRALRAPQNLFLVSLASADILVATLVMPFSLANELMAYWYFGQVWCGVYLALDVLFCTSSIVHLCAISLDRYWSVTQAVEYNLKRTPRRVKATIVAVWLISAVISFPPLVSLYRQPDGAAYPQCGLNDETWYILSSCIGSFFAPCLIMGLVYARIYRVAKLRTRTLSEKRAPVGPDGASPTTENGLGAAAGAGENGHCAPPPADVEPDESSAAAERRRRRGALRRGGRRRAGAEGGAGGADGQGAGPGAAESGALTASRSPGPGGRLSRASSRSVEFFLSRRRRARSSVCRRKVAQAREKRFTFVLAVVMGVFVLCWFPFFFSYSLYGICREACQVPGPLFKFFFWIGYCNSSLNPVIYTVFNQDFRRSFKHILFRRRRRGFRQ
The nature of assay [7]: blockers of RIG-like receptor reporter activation – cell-based, Sendai virus stimulus, luciferase, 10K MLSCN set, TLR/RLR signaling modifier project, primary screen (AID 602276).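 Further: firefly luciferase from ISG56 promoter only with Renilla not read in this screen; 0% = Sendai virus plus DMSO and 100% = medium plus DMSO without virus.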 The following applies: HEK293 RL24 IRF3 luciferase reporter, at 10 µM, stronger effect = higher value. A general note: A reporter such as luciferase makes a cellular process visible.
The nature of assay [8]: TLR3 IRF3 reporter activation blockers – cell-based, poly I:C stimulus, luciferase, 10K MLSCN set, primary screen (AID 602277;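 active means inhibition of the reporter signal at or above 50%; inactive means inhibition below 50%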). The following applies: HEK293-TLR3 RL24 IRF3 luciferase reporter, at 10 µM, stronger effect = higher value.

Usually inhibition stands for the change of the read-out against control, counted positive when it falls. For `CC1(C)C(c2ccccc2)=NC(c2ccccc2)N1O` (stereo not drawn), in assay [1], the cell count was 422. Moreover, the inhibition was -2.8% (inactive) in assay [1], -22.6% (inactive) in assay [3], 5.11% (inactive) in assay [7] and 35.3% (inactive) in assay [8]. For the same compound, the inhibition of aggregation in assay [2] was 1.2% (inactive). Further, the values for the nuclei count in assay [2] and in assay [3] were 107% and 113%, respectively. Further, the fluorescence slope in assay [4] was -0.428 (inactive). For the same compound, the NADPH fluorescence slope in assay [5] was -3e-05 (inactive). Besides, in assay [6], the slope is 0.0012 (inactive).

Regarding `CC1(C)CC(=O)C2=C(C1)OC(N)=C(C#N)C2C1CC=CCC1` (stereo not drawn), the cell count in assay [1] worked out at 569. In addition, the inhibition was 2.4% (inactive) in assay [1], -52% (inactive) in assay [3], 16% (inactive) in assay [7] and 22.1% (inactive) in assay [8]. In addition, in assay [2], the inhibition of aggregation is 1.3% (inactive). Besides, the figures for the nuclei count in assay [2] and in assay [3] were 119% and 89.2%, respectively. Moreover, the fluorescence slope in assay [4] was -0.556 (inactive). In assay [5], the NADPH fluorescence slope is -1.7e-05 (inactive). The slope in assay [6] was 0.00554 (inactive).

Consider `CS(=O)(=O)N1CCCC(C(=O)NCCCN2CCC(Cc3ccccc3)CC2)C1` (stereo not drawn), for which, in assay [1], the cell count is 679. The inhibition in assay [1] is -2% (inactive); in assay [3] it was -139% (inactive); in assay [7], -7.21% (inactive); in assay [8] it was -4.47% (inactive). Also, in assay [2], the inhibition of aggregation was 15.3% (inactive). For the same compound, the values for the nuclei count in assay [2] and in assay [3] were 89.6% and 111%, respectively. In addition, in assay [4], the fluorescence slope is -0.602 (inactive). Further, the NADPH fluorescence slope in assay [5] was 2e-05 (inactive). Besides, the slope in assay [6] was 0.00628 (inactive).

Regarding `CCc1nc(SCC(=O)NCc2ccco2)c2c3c(sc2n1)CCCC3`, the cell count in assay [1] came to 586. For the same compound, the inhibition in assay [1] was -2.1% (inactive); in assay [3], -21.9% (inactive); in assay [7], 15.3% (inactive); in assay [8] it was 20.6% (inactive). Besides, in assay [2], the inhibition of aggregation was 14.8% (inactive). The values for the nuclei count in assay [2] and in assay [3] were 85.9% and 116%, respectively. Moreover, the fluorescence slope in assay [4] was -0.466 (inactive). Moreover, in assay [5], the NADPH fluorescence slope was -1.1e-05 (inactive). Besides, the slope in assay [6] is 0.00647 (inactive).

As for `CCN=C1SC(CC(=O)Nc2ccccc2OCC)C(=O)N1CC` (stereo not drawn), in assay [1], the cell count was found to be 613. Moreover, the inhibition in assay [1] was -14.1% (inactive); in assay [3] it was 0.9% (inactive); in assay [7] it was 12.4% (inactive); in assay [8], 20.8% (inactive). Further, the inhibition of aggregation in assay [2] was -12.5% (inactive). The values for the nuclei count in assay [2] and in assay [3] were 100% and 92.3%, respectively. Moreover, in assay [4], the fluorescence slope is -0.488 (inactive). In addition, the NADPH fluorescence slope in assay [5] is -3.2e-05 (inactive). The slope in assay [6] was 0.00493 (inactive).

Consider `CCOc1cc(C(=O)N(C)c2ccccc2)cc(OCC)c1OCC`, for which the cell count in assay [1] was determined as 314. Also, the inhibition in assay [1] is 5.5% (inactive); in assay [3] it was 5.8% (inactive); in assay [7], 18.6% (inactive); in assay [8], 32.8% (inactive). Also, the inhibition of aggregation in assay [2] is 17.8% (inactive). The figures for the nuclei count in assay [2] and in assay [3] were 97.5% and 86.2%, respectively. Besides, in assay [4], the fluorescence slope is -0.368 (inactive). Moreover, in assay [5], the NADPH fluorescence slope is -3.2e-05 (inactive). The slope in assay [6] is 0.00526 (inactive).

In the case of `COC(=O)c1ccccc1NC1c2ccccc2C(=O)N1c1cccnc1` (stereo not drawn), in assay [1], the cell count was found to be 725. The inhibition in assay [1] is -6.7% (inactive); in assay [3] it was -26.4% (inactive); in assay [7], 5.35% (inactive); in assay [8] it was 16.8% (inactive). For the same compound, in assay [2], the inhibition of aggregation was -10.5% (inactive). Further, the nuclei count in assay [2] was 100%; in assay [3] it was 112%. Also, in assay [4], the fluorescence slope was -0.53 (inactive). In assay [5], the NADPH fluorescence slope is -4.7e-05 (inactive). For the same compound, in assay [6], the slope is 0.00566 (inactive).

`CCOC(=O)c1cnc(SC2CC(=O)N(c3ccc(OC)c(OC)c3)C2=O)nc1N` (stereo not drawn): the cell count in assay [1] was 811. For the same compound, the inhibition in assay [1] was -3.6% (inactive); in assay [3] it was -110% (inactive); in assay [7] it was -6.56% (inactive); in assay [8], -2.72% (inactive). The inhibition of aggregation in assay [2] is -0.6% (inactive). The nuclei count was 95.4% in assay [2] and 135% in assay [3]. For the same compound, the fluorescence slope in assay [4] is -0.531 (inactive). Moreover, the NADPH fluorescence slope in assay [5] is 1.4e-05 (inactive). In addition, the slope in assay [6] was 0.00718 (inactive).

With `COc1ccccc1NC(=O)Cn1nnc(-c2ccccc2NC(=O)c2ccco2)n1`, the cell count in assay [1] stood at 317. Also, the inhibition was 6.2% (inactive) in assay [1], -29.7% (inactive) in assay [3], 16.8% (inactive) in assay [7] and 37.7% (inactive) in assay [8]. For the same compound, the inhibition of aggregation in assay [2] was -19% (inactive). Moreover, the results for the nuclei count in assay [2] and in assay [3] were 86.5% and 117%, respectively. In addition, in assay [4], the fluorescence slope is -0.408 (inactive). In addition, the NADPH fluorescence slope in assay [5] was -1.3e-05 (inactive). In assay [6], the slope is 0.00705 (inactive).

Regarding `COC(=O)CSc1nc2ncc(Cl)cc2[nH]1`, the cell count in assay [1] stood at 542. For the same compound, the inhibition is 8.6% (inactive) in assay [1], -49.2% (inactive) in assay [3], 15.8% (inactive) in assay [7] and 25.3% (inactive) in assay [8]. In assay [2], the inhibition of aggregation is -23.3% (inactive). Besides, the nuclei count in assay [2] and in assay [3] was 106% in each case. The fluorescence slope in assay [4] was -0.462 (inactive). For the same compound, in assay [5], the NADPH fluorescence slope was -6.4e-05 (inactive). Besides, the slope in assay [6] was 0.00642 (inactive).

Consider `CCOC(=O)Nc1c(O)ccc2oc(C)c(-c3ccccc3)c12`, for which, in assay [1], the cell count came out at 271. The inhibition in assay [1] was -6.4% (inactive); in assay [3] it was -63.2% (inactive); in assay [7] it was 18.3% (inactive); in assay [8] it was 28.6% (inactive). Besides, in assay [2], the inhibition of aggregation is -22% (inactive). Also, the nuclei count in assay [2] was found to be 104%; in assay [3], 106%. The fluorescence slope in assay [4] was -0.5 (inactive). Further, the NADPH fluorescence slope in assay [5] is -0.000121 (inactive). For the same compound, the slope in assay [6] was 0.0037 (inactive).

`CCCOC(=O)c1[nH]c2c(c1C)C(=O)CC(c1ccc(OC)c(OC)c1)C2` (stereo not drawn): the cell count in assay [1] came to 235. In addition, the inhibition in assay [1] was -2.8% (inactive); in assay [3] it was 17.6% (inactive); in assay [7], -11.5% (inactive); in assay [8], -41.9% (inactive). Also, the inhibition of aggregation in assay [2] was 2.4% (inactive). In addition, the nuclei count in assay [2] was found to be 101%; in assay [3], 47.3%. The fluorescence slope in assay [4] was -0.408 (inactive). For the same compound, in assay [5], the NADPH fluorescence slope is 8.6e-06 (inactive). For the same compound, in assay [6], the slope was 0.00378 (inactive).

As for `CCOc1cc(C(=O)Nc2ccon2)cc(OCC)c1OCC`, the cell count in assay [1] worked out at 795. In addition, the inhibition in assay [1] is 0.3% (inactive); in assay [3], -35.9% (inactive); in assay [7] it was 17.9% (inactive); in assay [8] it was 15.6% (inactive). For the same compound, in assay [2], the inhibition of aggregation was -40.4% (inactive). For the same compound, the nuclei count stood at 104% in assay [2] and 108% in assay [3]. In addition, the fluorescence slope in assay [4] was -0.387 (inactive). In addition, the NADPH fluorescence slope in assay [5] is 1.3e-05 (inactive). Also, the slope in assay [6] is 0.00341 (inactive).

The record behind these values is PubChem BioAssay.
